KinaseGlo FLuc: blocks Kinase-Glo luciferase, a counter-screen artifact; Q27757; Kinase-Glo luciferase, ATP luminescence, 8 min; AID 1379; Potency, µM (titrated, usually from 38.3 µM), usual class: inhibitors; 200,000 compounds, 0.28% hits; further: nearly all actives have a fitted effect of over 60% in size
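Recombinant Kinase-Glo luciferase, 10 uM ATP (linear range), luciferin; imidazole pH 7.2 / KCl / MgCl2 / Tween / BSA buffer; 8 min RT; luminescence.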
ELG1 genotox: induces genotoxicity in HEK293T cells with luciferase-tagged ELG1. HEK293T ELG1-luciferase reporter, luminescence, 16 h. 330,000 compounds, 1.3% hits. Potency, µM (titrated, usually from 46 µM), hits mostly activators; further: nearly all actives have a fitted effect of over 60% in size
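Luminescence read-out: rising ELG1-luciferase signal, reflecting elevated ELG1 protein under genetic stress, flags genotoxic compounds. Cells were treated for 16 hr at 37 °C before ONE-Glo detection.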
FLuc counter: firefly luciferase modulation, counter-screen for miR-21 project | Potency, µM (highest dose often 57.5 µM), usual class: inhibitors | 360,000 compounds, 6.9% hits | P08659 | purified FLuc, Km substrates, luminescence inhibition; further: nearly all actives have a fitted effect of over 55% in size
Target sequence (P08659 whole entry, looked up): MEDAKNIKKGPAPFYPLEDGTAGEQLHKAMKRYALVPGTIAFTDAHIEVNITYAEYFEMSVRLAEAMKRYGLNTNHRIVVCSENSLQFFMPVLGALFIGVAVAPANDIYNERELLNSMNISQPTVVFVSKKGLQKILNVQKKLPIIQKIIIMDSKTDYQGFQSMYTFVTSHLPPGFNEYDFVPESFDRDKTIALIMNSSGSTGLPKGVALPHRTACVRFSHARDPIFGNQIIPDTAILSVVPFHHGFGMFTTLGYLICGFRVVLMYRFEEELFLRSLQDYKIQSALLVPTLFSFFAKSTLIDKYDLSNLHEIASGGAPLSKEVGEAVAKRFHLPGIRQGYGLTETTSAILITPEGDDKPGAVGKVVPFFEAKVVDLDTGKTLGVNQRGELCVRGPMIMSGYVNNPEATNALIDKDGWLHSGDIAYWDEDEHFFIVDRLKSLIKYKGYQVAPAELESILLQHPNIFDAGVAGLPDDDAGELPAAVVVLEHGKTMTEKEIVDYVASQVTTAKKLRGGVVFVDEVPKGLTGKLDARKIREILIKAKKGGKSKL
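Purified P. pyralis luciferase (10nM final) with 10uM D-luciferin and 10uM ATP (Km levels) in 50mM Tris acetate pH 7.5, 10mM Mg acetate, 0.01% Tween-20, 0.05% BSA; qHTS 6-point titration, ~60 µM downward; luminescence read.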
Rab9 promoter act: activators of Rab9 promoter; 320,000 compounds, 2.8% hits; Potency, µM (doses to about 9.22 µM), most hits filed as activators; AID 485297; Huh7 Rab9 promoter-luciferase reporter, luminescence, 24 h; further: nearly all actives have a fitted effect of over 60% in size
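Huh7 reporter line, Rab9 promoter upstream of luciferase. Compound exposure 24 h at 37 °C in reduced-serum medium with 10% FBS. Read-out: luminescence.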
SMN2 splice enh: increases expression of the SMN2 splice variant; HEK293 SMN2-luciferase splicing reporter, luminescence, 30-36 h; Potency, µM (top dose mostly 46.1 µM), hits mostly activators; 210,000 compounds, 2.8% hits; AID 1458; further: nearly all actives have a fitted effect of over 55% in size
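qHTS luciferase splicing reporter: luminescence rises when SMN2 exon 7 is included in transfected HEK293 cells. Compound exposure lasted 30-36 h at 37C, with 4.5 mM final sodium butyrate as control, followed by a ONE-Glo read.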
NPC1 prom act: activators of NPC1 promoter. 320,000 compounds, 2.4% hits. Potency, µM (doses to about 9.22 µM), most hits filed as activators. Huh7 NPC1 promoter luciferase reporter, 24 h; further: nearly all actives have a fitted effect of over 60% in size
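Quantitative HTS used a cell-based reporter: Huh7 cells stably bearing the NPC1 promoter upstream of luciferase were treated with compounds for 24 h, and promoter activation was read as luminescence.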
A number is an active result; n = inactive; u = inconclusive; x = no result shown; [ ] = another dose, or the depositor's remark. This is a sample that favours compounds with a hit; in the whole collection about 7.3% have one here. The call rests on the fitted dose curve; in most records, active means well fitted curve in the direction sought with a large enough effect; inconclusive means small, poorly fitted or top-dose-only effect, or another doubt; inactive means no such curve, though single readings can be large; an effect the other way counts as inactive or inconclusive.

SMILES | KinaseGlo FLuc | ELG1 genotox | FLuc counter | Rab9 promoter act | SMN2 splice enh | NPC1 prom act
CCc1ccc(C(=O)N/N=C/c2ccncc2)s1 | x | u | 12µM | u | x | n
NC(=S)SCCC(=O)O | n[7.66 µM] | x | x | x | n[9.22 µM] | x
COc1cc(C2CC(c3ccccc3)=NN2c2ccccc2)ccc1OCC(=O)O (centres undefined) | x | n | 15µM | n | x | n
CCOC(=O)c1c(C)[nH]c(C)c1S(=O)(=O)N1CCC(C(=O)Nc2cc(Cl)ccc2OC)CC1 | x | x | n | x | x | x
CC(=O)c1c(C)[nH]c(C(=O)Nc2cccc(S(=O)(=O)N3CCOCC3)c2)c1C | n | u | n | n | 8.9µM | n
COc1cccc(/C=N/NC(=O)c2cc(-c3ccc(C)cc3)n[nH]2)c1O | n | x | x | x | x | x
Nc1cccc(-c2cn3cccnc3n2)c1 | n | n | n | n | n | n
COc1ccc(C(=O)/C=C/Nc2ccc([N+](=O)[O-])cc2)cc1 | n | n | n | u | u | u
N#C/C(=C\c1ccc2c(c1)OCCO2)C(=O)Nc1nccs1 | x | n | 0.6µM | n | x | n
CCCCSc1ncc(C(=O)OCC)c(N)n1 | n | u | 3.79µM | 3.16µM | 5.01µM | u
C[C@H](CCC(=O)NN)[C@@H]1CC[C@@H]2[C@H]3CC[C@H]4C[C@@H](O)CC[C@@]4(C)[C@@H]3CC[C@]21C | n[7.66 µM] | x | x | x | n[9.22 µM] | x
COc1cc(OC)c2cc(C(=O)N/N=C/c3ccccc3O)[nH]c2c1 | x | u | n | n | x | n
N[C@@]1(C(=O)O)CO[C@H]2[C@H](C(=O)O)[C@H]21 | n | x | x | x | x | x
COc1ccc(/C=C/c2ccc3c(Br)ccc(O)c3n2)cc1 | x | u | 5.4µM | u | x | u
Nc1[nH]n2c(=O)cc(-c3ccccc3)nc2c1N=Nc1ccc2c(c1)OCO2 | n | n | 5.4µM | n | x | n
CCOc1ccc(C(=O)NCC(=O)OCCCOC(=O)CNC(=O)c2ccc(OCC)cc2)cc1 | x | n | u | n | x | n
Cc1cc(NCCCn2ccnc2)n2nc(-c3ccc(Cl)cc3)cc2n1 | n | n | u | n | n | u
O=C(Nc1ccc(-c2nc3ccccc3[nH]2)cc1)C1CCCO1 (centres undefined) | 4µM | 0.41µM | 1.2µM | 0.32µM | 2.2µM | 0.35µM
CC(=O)c1ccc(NC(=O)c2ccc3snnc3c2)cc1 | x | 15µM | u | 4µM | x | 4.5µM
Cc1ccc(Cn2c(CNC(=O)CCc3ccccc3)nc3cccnc32)cc1 | x | x | n | x | x | x
CC(C)(C)N=C1NN=C(c2cc3ccccc3o2)CS1 | x | u | 1.9µM | 0.398µM | x | 0.631µM
COc1ccc(NC(=O)C(=S)NC2CCCCC2)cc1 | n | 8.2µM | 5.4µM | 2.8µM | 13µM | 1.6µM
COc1ccccc1C(=O)NCC(=O)OCc1csc(-c2ccccc2)n1 | n | n | n | n | u | n
COc1cccc(C(=O)Nc2c(C(=O)N3CCN(c4ccc(F)cc4)CC3)oc3ccccc23)c1 | x | x | n | x | x | x
O=c1cc(-c2ccccc2)nc2nc(-c3ccco3)[nH]n12 | n | u | 3.4µM | n | u | n
SMILES | KinaseGlo FLuc | ELG1 genotox | FLuc counter | Rab9 promoter act | SMN2 splice enh | NPC1 prom act
CCOc1ccc(C(c2c(C)[nH]n(-c3ccccc3)c2=O)c2c(C)[nH]n(-c3ccccc3)c2=O)cc1OC | x | x | 3µM | x | n | x
Brc1ccc(-c2csc(-c3c[nH]c4ccccc34)n2)cc1 | n | n | 21.3µM | n | u | u
N/C(=N\OC(=O)c1ccc2ccccc2c1)c1ccc(Br)cc1 | n | n | n | n | u | n
N/C(=N\OC(=O)CC1CCCCC1)c1ccncc1 | n | n | 19µM | n | x | n
Cc1csc2nc(COC(=O)c3ccc(NC(=O)c4ccccc4Br)cc3)cc(=O)n12 | x | x | n | x | x | x
CCOCCc1nn2c(=O)cc(COC(=O)c3ccccc3NC(=O)C3CCCCC3)nc2s1 | x | x | n | x | x | x
CN1C(=O)/C(=C/c2ccc3c(c2)OCO3)N=C1c1ccccc1 | n | n | 4.8µM | n | n | n
CCC(C)OC(=O)n1ccc(C(=O)Nc2nccs2)n1 (centres undefined) | n | n | 17µM | n | n | n
NC(=O)c1sc2nc(-c3cccs3)ccc2c1N | x | u | 9.5µM | u | x | u
Cc1ccc(Cn2c(/C=C/c3ccco3)nc3ccccc32)cc1 | n | u | 11µM | u | x | u
CC(=O)O/N=C/c1c(N2CCOCC2)n(C)c2ccccc12 | n | n | n | n | n | n
CCOC(=O)c1sc(NC(=O)c2cc3c(s2)CCC(C)C3)nc1C (centres undefined) | n | 10.3µM | 4.78µM | n | n | n
C=CCOC(=O)/C(=C/c1cccc2ccccc12)NC(=O)c1ccccc1 | n | n | 19µM | n | u | n
Cc1cc(NC(=O)NC(=O)c2cccc(OC(F)(F)C(F)F)c2)n[nH]1 | n | u | n | 2.2µM | 5.6µM | 2.5µM
CCc1ccccc1NC(=O)CN(C)C(=O)CSc1nnc(Nc2cccc(C)c2)s1 | n | n | 12µM | n | n | n
Nc1nonc1C(=O)OCC(=O)c1ccc(Cl)cc1 | n | n | n | n | n | n
Cc1ccc(C(=O)CC(=O)c2ccc(C(C)(C)C)cc2)cc1 | n | n | 9.5µM | u | x | u
CCOC(=O)Nc1sc2c(c1C#N)CCC(C)C2 (centres undefined) | n | u | 11µM | 3.2µM | n | 2.8µM
O=C(NCc1nc2ccccc2[nH]1)c1ccc([N+](=O)[O-])cc1 | n | n | n | n | n | n
O=C(Nc1ccccc1F)Nc1ccccc1Br | n | u | 17µM | n | n | n
O=C(NCC(O)CO)c1ccc2[nH]c3ccccc3c2c1 (centres undefined) | n | n | u | n | n | n
COc1ccc(NC(=O)c2ccco2)cc1NC(=O)c1ccc(OC(C)C)cc1 | x | x | u | x | n | x
CCOC(=O)c1ccc(NC(=O)c2c(-c3c(F)cccc3Cl)noc2C)cc1 | x | x | n | x | n | x
COc1cc(/C=C/c2ccc3cccc(O)c3n2)cc(Cl)c1OC | x | 21µM | 2.7µM | 0.71µM | x | 0.63µM
Cc1cccc(C)c1Nc1nnc(SCC(=O)NCc2cccs2)s1 | n | n | n | n | n | n
SMILES | KinaseGlo FLuc | ELG1 genotox | FLuc counter | Rab9 promoter act | SMN2 splice enh | NPC1 prom act
Cc1cccc(-n2c(CCCN3C(=O)c4ccccc4C3=O)nc3ccccc3c2=O)n1 | n | 23µM | n | n | n | n
COc1cc(OC)c(NC(=O)N2CCSc3ccccc32)cc1Cl | x | x | n | x | x | x
COc1ccc(Cc2nc3ccc(C(=O)NCCc4ccc(Cl)cc4)cc3o2)cc1 | x | x | n | x | x | x
Cc1cc(C(=O)N/N=C/c2ccc[nH]2)no1 | n | n | n | n | n | n
Cc1cccc(C(=O)Nc2ccc3c(c2)nc(C)n3C)c1 | x | u | 3µM | 0.32µM | x | 0.4µM
CCc1ccc(OCC(=O)NNC(=O)Cc2cccs2)cc1 | n | n | n | n | n | n

Screening results: PubChem BioAssay, National Center for Advancing Translational Sciences (NCATS)
